Experimental data published in article PMC5540273 (PLoS ONE, 2017).
Where two headings read alike, the source gives them in different places.

Legend:
[1] = tested on: CSNK1G1; conditions: concentration: 1 μM,replicates: in singlicate; n = 1
[2] = tested on: CSNK1G2; conditions: concentration: 1 μM,replicates: in singlicate; n = 1
[3] = tested on: CSNK1G3; conditions: concentration: 1 μM,replicates: in singlicate; n = 1
[4] = tested on: CSNK2A1; conditions: n = 1
[5] = tested on: CSNK2A2; conditions: n = 1
[6] = tested on: T1, CTK; conditions: concentration: 1 μM,replicates: in singlicate; n = 1
T1 construct: gene MATK

[7] = tested on: DAPK1; conditions: concentration: 1 μM,replicates: in singlicate; n = 1
[8] = tested on: DAPK2; conditions: concentration: 1 μM,replicates: in singlicate; n = 1
[9] = tested on: DAPK3; conditions: concentration: 1 μM,replicates: in singlicate; n = 1
[10] = tested on: T2, DCAMKL1; conditions: concentration: 1 μM,replicates: in singlicate; n = 1
T2 construct: gene DCLK1

[11] = concentration: 1 μM,replicates: in singlicate
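Note: KINOMEscan kinase panel screen.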

| Structure (SMILES) | %Inh [1] [%] | %Inh [2] [%] | %Inh [3] [%] | %Inh [4, 11] [%] | %Inh [5, 11] [%] | %Inh [6] [%] | %Inh [7] [%] | %Inh [8] [%] | %Inh [9] [%] | %Inh [10] [%] | %Inh ([4]; 1 µM) [%] | %Inh ([5]; 1 µM) [%] |
| --- | --- | --- | --- | --- | --- | --- | --- | --- | --- | --- | --- | --- |
| CN(c1cccc(CNc2nc(Nc3ccc4c(c3)CC(=O)N4)ncc2C(F)(F)F)c1)S(C)(=O)=O | 0 | 5 | 16 | 35 | 44 | 0 | 35 | 0 | 1 | 55 |  |  |
| Cc1cccc(-c2nc(Nc3ccncc3)c3sccc3n2)n1 [GW869641] | 0 | 1 | 13 | 6 | 30 | 20 | 18 | 11 | 36 | 0 |  |  |
| COc1cccc(CNC(=O)NC2CCN(c3ccnc(Nc4cc(OC)c(OC)c(OC)c4)n3)C2)c1 (stereo not drawn) [GSK1379765] | 0 | 0 | 27 | 3 | 0 | 0 | 0 | 0 | 14 | 19 |  |  |
| OCCn1cc(-c2cnc3nnn(Cc4ccc5ncccc5c4)c3n2)cn1 | 1 | 0 | 9 | 0 | 0 | 0 | 0 | 0 | 0 | 66 |  |  |
| CS(=O)c1ccc(-c2coc3ccc(-c4n[nH]c(=O)o4)cc23)cc1 (stereo not drawn) | 0 | 20 | 5 | 100 | 99.8 | 0 | 52 | 67 | 59 | 3 |  |  |
| COc1cc2c(Nc3ccc(NC(=O)c4ccccc4)cc3)ncnc2cc1OCCCN1CCOCC1 [GSK301329] | 0 | 0 | 3 | 9 | 14 | 32 | 0 | 0 | 0 | 13 |  |  |
| O=C(NOCC1CC1)c1cc(Br)c(F)c(F)c1Nc1ccc(I)cc1Cl | 0 | 0 | 9 | 14 | 6 | 0 | 29 | 0 | 0 | 22 |  |  |
| C[C@@H](Oc1cc(-n2cnc3ccc(-c4ccncc4)cc32)sc1C(N)=O)c1ccccc1Cl [GSK483724] | 9 | 14 | 29 | 52 | 89 | 0 | 0 | 0 | 19 | 88 |  |  |
| Cn1cc(-c2cccc3c(N)c(C(N)=O)nnc23)cn1 | 13 | 7 | 10 | 26 | 33 | 32 | 3 | 16 | 5 | 7 |  |  |
| Cn1ccc2ncnc(Oc3ccc(NC(=O)Nc4cncc(C(F)(F)F)c4)c(Cl)c3)c21 | 0 | 5 | 0 | 0 | 0 | 0 | 0 | 0 | 0 | 0 |  |  |
| Cc1ccc(C(=O)Nc2ccc(Oc3ccc4nc(NC(=O)C5CC5)cn4c3)c(F)c2)c(=O)n1-c1ccccc1 | 2 | 0 | 0 | 0 | 0 | 0 | 0 | 0 | 2 | 2 |  |  |
| Cl.Cl.NC[C@H](CC1CCCCC1)NC(=O)c1ccc(-c2ccnc3[nH]ccc23)s1 [GSK1581428] | 29 | 72 | 64 | 8 | 0 | 9 | 49 | 12 | 32 | 0 |  |  |
| O=C(Nc1cccc(Oc2ccc3nccn3n2)c1)Nc1cccc(C(F)(F)F)c1 | 0 | 0 | 26 | 0 | 3 | 49 | 14 | 0 | 0 | 0 |  |  |
| COc1cccc(OC)c1C(=O)Nc1cccc(-c2nn3ccccc3c2-c2ccnc(Nc3cccc(F)c3)n2)c1 [GSK361065] | 14 | 17 | 3 |  |  | 21 | 10 | 6 | 0 | 16 | 0 | 23 |
| CC(C)c1nc(-c2cccc(NS(=O)(=O)c3ccccc3)c2)c(-c2ccnc(Nc3ccc4c(c3)CN(C)CC4)n2)s1 [GSK1649598] | 19 | 0 | 28 | 0 | 9 | 5 | 30 | 55 | 21 | 0 |  |  |
| C[C@@H](Oc1cc(-n2cnc3cc(-c4ccncc4)ccc32)sc1C(N)=O)c1ccccc1Cl [GSK479719] | 13 | 0 | 23 | 0 | 35 | 21 | 61 | 30 | 22 | 0 |  |  |
| Cc1ccn2nc(-c3ccc(F)cc3)c(-c3ccncc3)c2c1.Cl [GW457859] | 29 | 12 | 31 | 0 | 14 | 0 | 15 | 6 | 0 | 10 |  |  |

| Structure (SMILES) | %Inh [1] [%] | %Inh [2] [%] | %Inh [3] [%] | %Inh [4, 11] [%] | %Inh [5, 11] [%] | %Inh [6] [%] | %Inh [7] [%] | %Inh [8] [%] | %Inh [9] [%] | %Inh [10] [%] | %Inh ([4]; 1 µM) [%] | %Inh ([5]; 1 µM) [%] |
| --- | --- | --- | --- | --- | --- | --- | --- | --- | --- | --- | --- | --- |
| CN1CCN(CCCNc2nccc(-c3c(-c4ccc(F)cc4)nn4cc(C(N)=O)ccc34)n2)CC1 [GW622475] | 27 | 0 | 20 | 1 | 33 | 1 | 29 | 10 | 16 | 21 |  |  |
| COC(=O)Nc1nc2cc(Oc3ccc(NC(=O)Nc4cc(C(F)(F)F)ccc4Cl)cc3)ccc2[nH]1.Cl [GW697465] | 0 | 0 | 8 | 0 | 0 | 0 | 2 | 0 | 0 | 0 |  |  |
| Nc1nccc(-c2ccc3c(N)n[nH]c3c2)n1 [GSK1034945] | 0 | 0 | 19 | 41 | 64 | 0 | 45 | 0 | 19 | 12 |  |  |
| Cn1ccc2ncnc(Oc3ccc(NC(=O)Nc4cnn(C(C)(C)C)c4)c(Cl)c3)c21 | 0 | 32 | 0 | 0 | 38 | 20 | 8 | 0 | 0 | 10 |  |  |
| Cc1ccc2c(-c3ccnc(Nc4ccc(C(F)(F)F)cc4)n3)cnn2n1 [GW819776] | 0 | 14 | 0 | 18 | 35 | 24 | 19 | 0 | 25 | 34 |  |  |
| Cl.c1ccc(Oc2ccc(Nc3ccnc4cc(-c5ccc(CN6CCNCC6)o5)ccc34)cc2)nc1 [GW567142] | 0 | 0 | 32 | 0 | 3 | 10 | 19 | 0 | 21 | 11 |  |  |
| COC(=O)c1cccc(NC(=O)NC2CCN(c3ccnc(NCc4ccc(F)cc4)n3)CC2)c1 [GSK1379860] | 0 | 0 | 9 | 7 | 0 | 1 | 0 | 0 | 3 | 0 |  |  |
| N#Cc1cccc(C(=O)NC2CCN(c3ccnc(Nc4ccc(F)cc4)n3)C2)c1 (stereo not drawn) [GSK1379708] | 0 | 4 | 6 | 0 | 0 | 0 | 0 | 0 | 11 | 0 |  |  |
| Cc1n[nH]c2cc(Nc3ccnc(Nc4cccc(CN5CCOCC5)c4)n3)ccc12 [GW682569] | 0 | 0 | 22 | 31 | 27 | 0 | 58 | 25 | 68 | 4 |  |  |
| COc1cc(Nc2nccc(N3CCC(NC(=O)c4cccc(C#N)c4)C3)n2)cc(OC)c1OC (stereo not drawn) [GSK1379751] | 0 | 0 | 7 | 0 | 0 | 0 | 0 | 0 | 6 | 5 |  |  |
| CS(=O)(=O)Nc1ccc(-c2ccnc3[nH]ccc23)cc1 [GSK993273] | 0 | 0 | 17 | 0 | 16 | 0 | 73 | 54 | 89 | 6 |  |  |
| Cn1ccc2ncnc(Oc3ccc(NC(=O)Nc4cccc(C(F)(F)F)c4)c(Cl)c3)c21 | 0 | 3 | 0 | 0 | 5 | 0 | 89 | 0 | 0 | 46 |  |  |
| CCOC(=O)N1CCC(n2cnc(-c3ccc(F)cc3)c2-c2ccnc(N)n2)CC1 [SB-219952] | 4 | 12 | 0 | 19 | 9 | 0 | 25 | 0 | 0 | 22 |  |  |
| COc1cccc(C2=C(Nc3cccc(Cl)c3)C(=O)NC2=O)c1 [SB-341556] | 0 | 0 | 19 | 11 | 4 | 0 | 3 | 0 | 7 | 0 |  |  |
| CN(c1ccccc1CNc1nc(Nc2ccc3c(c2)CC(=O)N3)ncc1C(F)(F)F)S(C)(=O)=O | 0 | 0 | 13 | 70 | 92.7 | 0 | 4 | 24 | 28 | 21 |  |  |
| CCn1c(-c2nonc2N)nc2cncc(CNC3CCNCC3)c21.Cl [SB-747651] | 24 | 0 | 0 | 0 | 0 | 0 | 41 | 0 | 27 | 7 |  |  |
